# Test results as given in PubChem BioAssay (NCI).
# About 79,000 compounds went through this panel and 15% of them were active in at least one assay; those are over-represented in the sample as a whole. Values without a mark were called inactive. Active and inactive are the calls of the source. No stated cut-off is given here; in the data, active means growth inhibition above about 70%; inactive means the rest.
# Tests used:
# [1] = NCI Yeast Anticancer Drug Screen. Data for the rad50 strain (AID 155);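 further: 0% = growth of vehicle-only cultures of the same strain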; conditions: S. cerevisiae rad50 strain growth inhibition, hits give high values
# Outline: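 Compounds were tested on a yeast strain with an engineered DNA damage repair alteration; the reported value is growth inhibition normalised to vehicle treatment.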
# [2] = NCI Yeast Anticancer Drug Screen. Data for the mec2-1 strain (AID 157); conditions: S. cerevisiae mec2-1 strain, hits give high values
# Outline: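 Each compound was tested on mec2-1 yeast, a strain altered in DNA damage repair or cell cycle control. Growth inhibition is reported relative to vehicle.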
# [3] = NCI Yeast Anticancer Drug Screen. Data for the sgs1 mgt1 strain (AID 161);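 further: 0% = growth of cultures given vehicle only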; conditions: S. cerevisiae sgs1 mgt1 strain, hits give high values
# Outline: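 Test agents were incubated with a DNA-repair-mutant yeast strain. Growth was then read and compared against vehicle-treated controls.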
# [4] = NCI Yeast Anticancer Drug Screen. Data for the cln2 rad14 strain (AID 165);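 further: 0% = growth equal to vehicle treated cultures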; conditions: S. cerevisiae cln2 rad14 strain, hits give high values
# Outline: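 Test compounds were added to cln2 rad14 yeast cultures; inhibition of growth was then determined by comparison with vehicle treatment.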
# [5] = NCI Yeast Anticancer Drug Screen. Data for the bub3 strain (AID 167); conditions: S. cerevisiae bub3 mutant strain, hits give high values
# Outline: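 Growth of a checkpoint-deficient yeast mutant is measured after compound exposure. Values represent inhibition relative to vehicle.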
# [6] = NCI Yeast Anticancer Drug Screen. Data for the mlh1 rad18 strain (AID 175); conditions: S. cerevisiae mlh1 rad18 strain growth inhibition, hits give high values
# Outline: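 Inhibition values reflect reduced growth of mutant yeast versus vehicle-treated controls following compound exposure; the mutations affect DNA damage repair.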
# [7] = at 5.0 µM (retest, dose inferred, filed as 0.5)
# [8] = at 50.0 µM (retest, dose inferred, filed as 5.0)
Structure (SMILES),"growth inhibition [1, 7]","growth inhibition [1, 8]",growth inhibition ([1]; at 50.0 µM),"growth inhibition [2, 7]","growth inhibition [2, 8]",growth inhibition ([2]; at 50.0 µM),"growth inhibition [3, 7]","growth inhibition [3, 8]",growth inhibition ([3]; at 50.0 µM),"growth inhibition [4, 7]","growth inhibition [4, 8]",growth inhibition ([4]; at 50.0 µM),"growth inhibition [5, 7]","growth inhibition [5, 8]",growth inhibition ([5]; at 50.0 µM),"growth inhibition [6, 7]","growth inhibition [6, 8]",growth inhibition ([6]; at 50.0 µM)
Cc1cccc(C)c1O,17%,99% (active),99% (active),-1%,99% (active),98.5% (active),0%,98% (active),98.8% (active),-9%,98% (active),97.8% (active),3%,91% (active),98.5% (active),5%,99% (active),99.5% (active)
Cc1cc(Cl)ccc1NC(=O)CC1SC(=NC(=O)c2ccccc2Cl)NC1=O (centres undefined),98% (active),99% (active),91% (active),99% (active),100% (active),94.2% (active),96% (active),99% (active),90.7% (active),48%,99% (active),92.4% (active),98% (active),99% (active),91.5% (active),98% (active),99% (active),92.2% (active)
CC(C)OC(=S)SSSC(=S)OC(C)C,6%,99% (active),99.5% (active),13%,99% (active),99.5% (active),9%,98% (active),99.7% (active),0%,97% (active),68.2%,6%,99% (active),99.7% (active),9%,98% (active),95.5% (active)
C[N+](C)([O-])CCC=C1c2ccccc2CCc2ccccc21,10%,46%,62.5%,12%,9%,28.4%,-2%,33%,7.75%,-20%,21%,12.5%,3%,33%,73.5% (active),4%,33%,33.5%
C=C1CC[C@@H]2C(C)(C)C(O)CCC2(C)C1COc1ccc2ccc(=O)oc2c1 (some centres undefined),-10%,94% (active),85.5% (active),-4%,97% (active),89.3% (active),-1%,92% (active),86.7% (active),-5%,94% (active),85.8% (active),-40%,94% (active),86.5% (active),-38%,93% (active),82.8% (active)
CCCCCCCCCCC(O)CN1CCN(c2cccc(Cl)c2)CC1 (centres undefined),95% (active),98% (active),98.9% (active),99% (active),99% (active),98.7% (active),99% (active),99% (active),99.2% (active),97% (active),98% (active),97.2% (active),96% (active),99% (active),90.3% (active),99% (active),99% (active),99.2% (active)
C=COCCN1CCN(CCCN2c3ccccc3Sc3ccc(C(F)(F)F)cc32)CC1,-4%,99% (active),99.5% (active),-4%,99% (active),99% (active),-1%,99% (active),99.7% (active),-2%,99% (active),98.7% (active),1%,99% (active),98.5% (active),1%,99% (active),99.3% (active)
C=C(C)COc1cc(NC(=S)OC(C)C)ccc1Cl,16%,90% (active),51.8%,16%,93% (active),83.8% (active),8%,88% (active),90.1% (active),6%,86% (active),88.2% (active),20%,93% (active),88.3% (active),12%,92% (active),83.6% (active)
COC(=O)C1(Cc2ccccc2C)Cc2ccc(C)cc2C1=O (centres undefined),-1%,22%,49.3%,-2%,28%,25.9%,13%,47%,64.9%,-3%,4%,31.8%,9%,71% (active),64.3%,-2%,30%,65.9%
O/N=C(/CCc1ccccc1Cl)c1ccccc1,3%,34%,94% (active),-5%,55%,93.6% (active),3%,75% (active),96.3% (active),-2%,41%,90.1% (active),6%,61%,87.2% (active),1%,80% (active),93.3% (active)
CC1C/C(=C\c2ccc(O)c(O)c2)C(=O)/C(=C/c2ccc(O)c(O)c2)C1 (centres undefined),22%,71% (active),52.4%,20%,67%,32.3%,17%,66%,47.5%,7%,65%,41%,16%,67%,19.9%,27%,84% (active),21.6%
Nc1nc(N)c2nc(Sc3ccc(F)cc3)c(N)nc2n1,-2%,37%,42.7%,-1%,-4%,39.2%,-1%,40%,51.6%,2%,24%,10.3%,-1%,26%,40.9%,0%,58%,75.1% (active)
C/C=C(\C)CC/C=C/CO[Si](C)(C)C(C)(C)C,-19%,-19%,-4.15%,-2%,-19%,8.7%,-13%,13%,5.25%,11%,-4%,53.6%,7%,-11%,2.8%,-16%,-8%,5.75%
NC(=S)N/N=C\C12CC3CC(CC(C3)C1)C2,57%,98% (active),97.4% (active),73% (active),97% (active),93.7% (active),70% (active),98% (active),92.8% (active),25%,97% (active),71.5% (active),62%,98% (active),95.6% (active),77% (active),99% (active),96.5% (active)
C=CS(=O)(=O)c1ccc([N+](=O)[O-])cc1,-29%,98% (active),99.7% (active),-7%,99% (active),99.7% (active),21%,98% (active),99.5% (active),-16%,98% (active),99.7% (active),20%,98% (active),99.3% (active),16%,97% (active),99.2% (active)
CSc1nc(NC2OC(CO)C(O)C(O)C2O)c(Cl)c(=O)[nH]1 (centres undefined),-1%,-1%,42.1%,0%,-1%,4.45%,-2%,0%,12.4%,1%,-2%,-3.85%,-1%,4%,-1.4%,2%,-1%,1.05%
Fc1ccccc1CN1COc2c(cc(Cl)c3cccnc23)C1,11%,71% (active),99% (active),-1%,43%,99.4% (active),2%,98% (active),99.5% (active),1%,98% (active),99.1% (active),-11%,99% (active),99.2% (active),5%,98% (active),99.3% (active)
CN(C)C1C[C@@H](O[Si](C)(C)C(C)(C)C)C=C1S(=O)(=O)c1ccccc1 (some centres undefined),-16%,100% (active),44.8%,-4%,100% (active),47.8%,-18%,100% (active),36.4%,-14%,99% (active),33.5%,-14%,100% (active),7.75%,4%,100% (active),58%
